These results are taken from PubChem BioAssay (NCI).

The panel holds about 83,000 compounds, 20% with a hit somewhere; the sample as a whole holds those more often.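 Single-dose data. Exposure time 48 hours. Values below 10 considered active.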 A number with no mark means an inactive call. Activity calls are given as the source filed them.

This assay relates to HOP-62 NSCLC. The experiment in a line: NCI-60 one-dose screen, 48 h (100 = growth as untreated, 0 = no growth, -100 = all killed). The conditions noted are these: 10 µM.
Take `CCN1CCN(CCC(=O)Nc2cccc(-n3cc(-c4ccncc4)c(-c4ccc(Cl)c(OC)c4)n3)c2)CC1`: the growth is 37.7%.
In the case of `O=C1/C=C/[C@@H](O)[C@@H]2C[C@@H](O)C[C@H]2/C=C/CCC[C@H](C(F)(F)F)O1`, the growth was 33%.
Under `CC[C@@H](C(=O)[C@@H](C)[C@@H](O)[C@H](C)[C@@H]1O[C@@H]([C@@H](CC)C(=O)N(CC)CC)CC[C@@H]1C)C1O[C@]2(C=CC(=O)[C@]3(CC[C@@](C)([C@H]4CC[C@](O)(CC)[C@H](C)O4)O3)O2)[C@H](C)C[C@@H]1C` (stereo not given in full) stands 31.7%; under `COc1ccc(-c2cc(-c3ccc(Cl)cc3)nc(SCCCCCCC(=O)NO)n2)cc1OC`, 62.4%; under `N#CCc1csc(Cc2ccccc2)n1`, 104%.
Under `CC(C)(C)OC(=O)CN1CCc2c(sc3ncnc(N/N=C/c4ccccc4Br)c23)C1` stands 89%.
With `CC(CN(C)C)Oc1ccccc1NC1=C(Cl)C(=O)C(Nc2ccccc2OC(C)CN(C)C)=C(Cl)C1=O` (stereo not given), the growth is -97.6% (active).
Under `Nc1ccn(Cc2nnc(CCC(=O)c3nc4ccccc4[nH]3)o2)c(=O)n1` stands 82%.
Under `CC(C)(C)OC(=O)CN1CCc2c(sc3ncnc(N/N=C/c4cccc5ccccc45)c23)C1` stands 45.5%.
The figure for `CCOC(=O)c1cc(C(=O)c2ccc(Cl)cc2)n2ccc(-c3cc[n+](CC(=O)c4ccc(OC)cc4)cc3)cc12` is 87.7%; for `NS(=O)(=O)Oc1ccc(NC(=O)C2CCCCCC2)cc1` it is 99.3%; for `NNC(=O)Oc1c(Cl)cc(Cl)cc1[N+](=O)[O-]` it is 94.6%.
Regarding `O=C1c2ccccc2C(=O)c2c1ccc(C(Br)Br)c2[N+](=O)[O-]`, the growth is 78.4%.
The figure for `COc1ccc(NC(=O)C2CC3C=CC2C3)c([N+](=O)[O-])c1` (stereo not given) is 100%; for `CC[C@@H](C(=O)[C@H](C)[C@H](O)[C@@H](C)[C@H]1O[C@H]([C@@H](CC)C(=O)N(CC)CC)CC[C@H]1C)C1O[C@]2(C=C[C@@H](O)[C@]3(CC[C@@](C)([C@H]4CC[C@](O)(CC)[C@H](C)O4)O3)O2)[C@H](C)C[C@@H]1C` (stereo not given in full) it is 16.7%.
Under `COc1cc(-c2nn(-c3cccc(NC(=O)NCCNC(=O)c4cccc(C(F)(F)F)c4)c3)cc2-c2ccncc2)ccc1Cl` stands 59.6%; under `O=C(O)c1cc([N+](=O)[O-])ccc1Oc1ccccc1`, 101%; under `CCOC(=O)c1cc(C(=O)c2cc(OC)c(OC)c(OC)c2)n2nc(C)ccc12`, 51.2%.
Regarding `CC[C@@H](C(=O)[C@@H](C)[C@@H](O)[C@H](C)[C@@H]1O[C@@H]([C@@H](CC)C(=O)O)CC[C@@H]1C)C1O[C@]2(C=CC(=O)[C@]3(CC[C@@](C)([C@H]4CC[C@](O)(CC)[C@H](C)O4)O3)O2)[C@H](C)C[C@@H]1C` (stereo not given in full), the growth is 41.9%.
Regarding `Cc1ccc(S(=O)(=O)N(C)CCCCCC(=O)O)cc1`, the growth is 92.3%.
`COc1ccc(C2=Cn3c(CCC(=O)c4nc5ccccc5[nH]4)nnc3SC2)cc1`: the growth is 93.7%.
Turning to `CCCN(CCC)C(=O)[C@H](CC)[C@@H]1CC[C@@H](C)[C@@H]([C@H](C)[C@@H](O)[C@@H](C)C(=O)[C@H](CC)C2O[C@]3(C=C[C@@H](O)[C@]4(CC[C@@](C)([C@H]5CC[C@](O)(CC)[C@H](C)O5)O4)O3)[C@H](C)C[C@@H]2C)O1` (stereo not given in full), the growth is 14.2%.
As for `OCC1OC(n2cnc3c(NCc4ccco4)ncnc32)C(O)C1O` (stereo not given), the growth was 43.2%.
Under `CC[C@@H](C(=O)[C@H](C)[C@H](O)[C@@H](C)[C@H]1O[C@H]([C@@H](CC)C(=O)O)CC[C@H]1C)C1O[C@]2(C=C[C@@H](O)[C@]3(CC[C@@](C)([C@H]4CC[C@](O)(CC)[C@H](C)O4)O3)O2)[C@H](C)C[C@@H]1C` (stereo not given in full) stands 36.9%; under `O=C(/C=C/c1cccc(B(O)O)c1)c1cccc(B(O)O)c1`, -34.7% (active); under `Cc1ccc(Cl)cc1NC(=O)CCl`, 108%.
The figure for `COc1cc(/C=C/c2cc(/C=C/c3ccc(O)c(OC)c3)nc(N)n2)ccc1O` is 4.85% (active).
Under `C/C(=N\O)c1ccc(NC(=O)CSc2nnc(-c3ccccc3)n2-c2ccccc2)cc1` stands 64.7%; under `O=C(NCCCNS(=O)(=O)c1ccc(Cl)cc1)Nc1ccc(-n2cc(-c3ccncc3)c(-c3ccc(Cl)c(O)c3)n2)cc1`, 76.4%.
As to `CS(=O)(=O)c1nccc(-c2c(-c3cccc(OCCN4CCOCC4)c3)nc3sccn23)n1`, the growth was 76.9%.
Under `C=CCSC(CC)(CC)C(=O)NC` stands 102%.
Under `CCn1c(SC/C(=N/O)c2ccccc2)nnc1-c1ccccc1` stands 111%.
Under `CCN(CC)CCOc1ccc2c(c1O)C(=O)c1ccccc1C2=O` stands 73.3%; under `CS(=O)(=O)c1nccc(-c2c(-c3cccc(O)c3)nc3sccn23)n1`, 95.9%; under `CC(=O)[C@H]1CC[C@]2(C)[C@@H]1CC[C@@H]1[C@@]3(C)CC(CCC#N)(CCC#N)C(=O)C(C)(C)[C@@H]3CC[C@]12C`, 99.3%.
For the compound `COc1cc(-c2nn(-c3cccc(NC(=O)CN4CCOCC4)c3)cc2-c2cccnc2)ccc1Cl`, the growth was 98.9%.
Under `CNS(=O)(=O)Oc1ccc(-c2sc3cc(OS(=O)(=O)NC)ccc3c2C(=O)c2ccc(OCCN3CCCCC3)cc2)cc1` stands 79.8%.
The figure for `Clc1ccc(/C=C2\CCCC3C2=Nc2ccccc2NC3c2ccc(Cl)cc2)cc1` (stereo not given) is 122%; for `CCOS(=O)(=O)c1c(C(C)C)cc(C(C)C)cc1C(C)C` it is 98.9%.
Consider `COc1cc(/C=C/c2cc(/C=C/c3ccc(O)c(OC)c3)n(C(=O)Nc3ccccc3Cl)n2)ccc1O`, for which the growth is 8.39% (active).
